KLF5 inhibitor: kruppel-like factor 5 inhibition; DLD-1 KLF5 promoter-luciferase reporter, luminescence; 290,000 compounds, 0.23% hits; inhibition, % at 5 µM;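 active = inhibition above a per-plate limit of that plate's mean compound inhibition plus 3 SD, cut at about 60% in these data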;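 also: higher means less KLF5 promoter-driven luciferase light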
BaF3 tox: reduces parental Ba/F3 cell viability, JAK2V617F counter-screen; CellTiter-Glo ATP luminescence; 220,000 compounds, 1.1% hits; inhibition, % at 5.6 µM;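 active = inhibition above a per-campaign cutoff, the mean inhibition of all tested compounds plus 3 SD, cut at about 27% in these data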
Ba/F3 V617F tox: lowers viability of Ba/F3 cells expressing EpoR and JAK2V617F; ATP luminescence; 220,000 compounds, 1.1% hits; inhibition, % at 5.6 µM;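 active = inhibition above the campaign mean plus 3 SD over all tested compounds, cut at about 24% in these data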;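 also: cytokine-independent growth of Ba/F3 cells driven by EpoR plus mutant JAK2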
APP transl inh: APP translation inhibition. inhibition, % at 2 µM. 190,000 compounds, 0.82% hits. SH-SY5Y APP 5'UTR-luciferase reporter, luminescence. AID 1285;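 active = inhibition above a set limit, derived from the sample mean plus 3 SD, cut at about 45% in these data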
IEC-6 tox: counter-screen for KLF5 inhibitors: cytotoxicity in IEC-6 cells; IEC-6 cytotoxicity, luminescence viability; inhibition, % at 5 µM; 290,000 compounds, 0.78% hits; in the data active = inhibition above about 22%
aSyn 5UTR inh: MLPCN primary screen, SNCA 5' untranslated region. 300,000 compounds, 0.82% hits. inhibition, % (tested at 7.5 µM). alpha-synuclein 5'UTR reporter, inhibitor activity; in the data active = inhibition above about 60%;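 also: H4 neuroglioblastoma cells stably carrying SNCA 5'UTR luciferase fusion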
Of the large screens only hits and unclear results are named; the others gave an inactive call. An excerpt weighted towards active compounds, which were near 2.2% of everything screened.

COc1ccc2nc(SCC(=O)N3CCN(c4ccccc4F)CC3)c(C#N)cc2c1	none (no result: aSyn 5UTR inh)
Cc1nc2scc(-c3ccccc3)c2c(=O)n1N=C1C=CC(=O)C=C1	Ba/F3 V617F tox 49, APP transl inh 80
CCOc1cc(Br)ccc1S(=O)(=O)N1CC(C)OC(C)C1 (stereo unspecified)	BaF3 tox 93.0
O=c1[nH]cnc2c1sc1nc3c(c(-c4ccc(Cl)cc4)c12)CCC3	APP transl inh 51.2
CCC(C)[C@H](NC(=O)Nc1ccc(C)cc1C)C(=O)O (stereo partly specified)	none (no result: APP transl inh)
S=c1[nH]nc(-c2cccc3ccccc23)n1-c1cccnc1	BaF3 tox 50, Ba/F3 V617F tox 52 (no result: APP transl inh)
Clc1ccc(/C=C/c2nc3ccccc3[nH]2)c(Cl)c1	aSyn 5UTR inh 68
Cc1ccc(-n2c(-c3ccccc3)c[n+]3c2CCc2ccccc2-3)c(C)c1	BaF3 tox 81, Ba/F3 V617F tox 100, IEC-6 tox 27 (no result: aSyn 5UTR inh)
O=C(NCCN1CCOCC1)NC1(C(F)(F)F)Oc2ccc(Cl)cc2O1 (stereo unspecified)	BaF3 tox 29, Ba/F3 V617F tox 44, APP transl inh 50
Cc1onc(-c2c(Cl)cccc2Cl)c1C(=O)Nc1nccs1	none (no result: BaF3 tox, Ba/F3 V617F tox, APP transl inh)
CC(C)(C)C1CCC(OC(=O)CN2CCOCC2)CC1 (stereo unspecified)	none
CCn1c2ccccc2c2cc([N+](=O)[O-])ccc21	none
COc1ccc(C(C)=O)cc1COc1nc(C)nc2ccccc12	none
CCC(=O)c1ccccc1OCCCCn1cncn1	none (no result: BaF3 tox, Ba/F3 V617F tox, APP transl inh)
CC(C)(C)C(=O)Nc1ccccc1C(=O)NCCC(=O)Nc1ccccc1	none (no result: KLF5 inhibitor, BaF3 tox, Ba/F3 V617F tox, APP transl inh, IEC-6 tox)
ClC1=C(Cl)C(Cl)=C(Cl)C1=C/C=C/c1ccccc1	aSyn 5UTR inh 113 (no result: APP transl inh)
NS(=O)(=O)c1ccc(N=Nc2c(O)ccc3ccccc23)cc1	none
COc1ccc2[nH]c(C)c(CCN(Cc3cccs3)C(=S)Nc3ccc(F)cc3)c2c1	BaF3 tox 50, Ba/F3 V617F tox 46
O=C(CCCN1C(=O)/C(=C/c2ccccc2Cl)SC1=S)NNC(=O)c1ccccc1	aSyn 5UTR inh 62
CCN(CC)c1nc(-c2cccc(OC)c2O)nc2ccccc12	APP transl inh 52
CCC(C)NS(=O)(=O)c1ccc(NC(C)=O)cc1 (stereo unspecified)	none
O=C(COc1ccc(/C=N/NC(=O)c2cc3ccccc3o2)cc1Br)Nc1ccccc1	aSyn 5UTR inh 116
Oc1ccccc1/C=N/Nc1ncc(Br)cn1	APP transl inh 57.0
CC1=CC(=O)c2ccccc2C1=O	none
CC(=O)Nc1cc[n+](C(C)C(=O)c2ccc(Br)cc2)cc1 (stereo unspecified)	BaF3 tox 37, Ba/F3 V617F tox 40
CCN(CC)c1ccc(C2=NNC(=O)CC2C)cc1[N+](=O)[O-] (stereo unspecified)	aSyn 5UTR inh 98.5
CCC(C)c1ccccc1NC(=O)C(C)OC(=O)CN1C(=O)NC(C)(C)C1=O (stereo unspecified)	none (no result: KLF5 inhibitor, BaF3 tox, Ba/F3 V617F tox, APP transl inh, IEC-6 tox)
CCN1CCN(CCCN(Cc2ccco2)C(=S)Nc2ccc(Cl)cc2)CC1	BaF3 tox 29.4, Ba/F3 V617F tox 36.1
CCOc1ccc(-c2cc(CCCC(=O)NCCCOC)no2)cc1	APP transl inh 49, aSyn 5UTR inh 87
Cc1ccc(C)c(C(=O)CSc2nc(N)cc(=O)[nH]2)c1	none (no result: BaF3 tox, Ba/F3 V617F tox, APP transl inh)
CCCCCCC(=O)Nc1ccc(C(=O)N2CCCC2)cc1	none
CCn1c(C)c2c(C)nnc(C)c2c1C	none
CCn1c(C)c(P(c2ccccc2)c2ccccc2)[n+]2ccccc12	BaF3 tox 70, Ba/F3 V617F tox 69
Cn1cccc1/C=N\NC(=O)c1cncc(Br)c1	none (no result: APP transl inh)
Cc1ccccc1NC1=C/C(=N\S(=O)(=O)c2cccs2)c2ccccc2C1=O	aSyn 5UTR inh 114.4
CCOC(=O)c1ccc(-c2c(-c3ccc4c(c3)OCO4)noc2-c2ccsc2)cc1F	none (no result: BaF3 tox, Ba/F3 V617F tox, APP transl inh)
CC(OC(=O)CCCN=C1NS(=O)(=O)c2ccccc21)C(=O)Nc1ccc(F)c(F)c1F (stereo unspecified)	none (no result: KLF5 inhibitor, BaF3 tox, Ba/F3 V617F tox, APP transl inh, IEC-6 tox)
CC(C)OC(=O)/C(C#N)=C/c1cn(Cc2ccccc2)c2ccccc12	aSyn 5UTR inh 75
Cc1c(Cl)cnc(NC(=O)COC(=O)c2ccc3ncsc3c2)c1Cl	aSyn 5UTR inh 67.1
O=C1/C(=C/c2cccnc2)CCC/C1=C\c1cccnc1	APP transl inh 95 (no result: aSyn 5UTR inh)
O=[N+]([O-])c1cc(CN2CCN(c3cccc(C(F)(F)F)c3)CC2)c2cccnc2c1O	APP transl inh 65, aSyn 5UTR inh 71
Oc1c(CN2CCCCC2)cc(Br)c2cccnc12	BaF3 tox 27, Ba/F3 V617F tox 44, APP transl inh 67, aSyn 5UTR inh 112
CC(C)(C)C(=O)/C(=C/c1ccncc1)n1cncn1	BaF3 tox 75, Ba/F3 V617F tox 91, APP transl inh 58
CCNS(=O)(=O)c1ccc(CCC(=O)NCc2ccccn2)cc1	none (no result: BaF3 tox, Ba/F3 V617F tox, APP transl inh)
Cc1cccc(NC(=S)N(CCN(C)C)Cc2cc3cccc(C)c3[nH]c2=O)c1	none
COc1ccc(C(=O)CSc2ccc(-c3ccccc3)nn2)cc1	none
CC(C)C(=O)N1CCN(c2ccc(NC(=O)c3ccc(Br)o3)cc2)CC1	none
CC1CCCC(NC(=O)CN2C(=O)c3cccnc3Oc3ccc(Cl)cc32)C1C (stereo unspecified)	none (no result: BaF3 tox, Ba/F3 V617F tox, APP transl inh)
CCOc1cc(/C=C/C(=O)OCC(=O)NC2CCS(=O)(=O)C2)ccc1OCc1ccccc1 (stereo unspecified)	none
O=[N+]([O-])c1ccc(C[n+]2cccc3c4ccccc4ccc32)cc1	BaF3 tox 74, Ba/F3 V617F tox 90
CC1CCCCN1S(=O)(=O)c1ccc(C(=O)Nc2nnc(-c3ccncc3)o2)cc1 (stereo unspecified)	none
O=C(Cn1nc(CNc2ccc(Cl)cc2)[n+]2c1CCCCC2)c1ccc(Br)cc1	none
O=C1C(=O)c2ccc(-c3ccccc3)cc2-c2ccccc21	aSyn 5UTR inh 119
CC(=O)Nc1cccc(NC(=O)Nc2cccc(Cl)c2C)c1	none
O=C(CCCN1C(=O)S/C(=C\c2ccccc2)C1=O)NNC(=O)c1ccccc1O	APP transl inh 63, aSyn 5UTR inh 83
CC(C)(C)C(=O)Nc1ccc(N=Nc2ccccc2)cc1	aSyn 5UTR inh 79
O=C(NCc1ccccc1)N1CCC(Cc2ccccc2)CC1	none (no result: BaF3 tox, Ba/F3 V617F tox, APP transl inh)
CCOC(=O)C1CCN(C(=O)CCc2c(C)nc3cc(-c4ccccc4)nn3c2C)CC1	aSyn 5UTR inh 66
Cc1ccc(C(C)C)c(OCc2nn(CC(=O)c3ccc(OC(F)F)cc3)c3[n+]2CCCCC3)c1	BaF3 tox 30, Ba/F3 V617F tox 49
Cc1cc(CNC(=O)Cn2nc(C)c([N+](=O)[O-])c2C)c2ccccc2n1	none
CN(C)CCCN(C(=O)c1ccc(S(=O)(=O)N2CCc3ccccc32)cc1)c1nc2ccc(F)cc2s1	none (no result: BaF3 tox, Ba/F3 V617F tox, APP transl inh)
O=[N+]([O-])c1ccc(O)c(/C=N/Nc2ncnc3c2cnn3-c2ccccc2)c1	aSyn 5UTR inh 66 (no result: BaF3 tox, Ba/F3 V617F tox, APP transl inh)
CC1CCCCN1S(=O)(=O)c1ccc(C(=O)Nc2nnc(-c3ccccc3Cl)o2)cc1 (stereo unspecified)	none
CC(C)CC1CCCCC1OC(=O)C[N+]1(C)CCCCC1 (stereo unspecified)	BaF3 tox 63, Ba/F3 V617F tox 57
O=C(c1ccc(F)cc1)C(CN1CCOCC1)c1ccccc1 (stereo unspecified)	APP transl inh 95
CC(=O)NC1=NN(C(C)=O)C(c2ccc(F)cc2)S1 (stereo unspecified)	none
CN(C(=O)COC(=O)c1cc(S(=O)(=O)N2CCOCC2)ccc1Cl)C1CCS(=O)(=O)C1 (stereo unspecified)	none (no result: KLF5 inhibitor, BaF3 tox, Ba/F3 V617F tox, APP transl inh, IEC-6 tox)
CCN(C(=O)CSc1nnc2nc(C)cc(C)n12)c1ccccc1	none
O=C(CCN1C(=O)/C(=C/c2ccccc2Cl)SC1=S)Nc1ccccc1C(=O)O	none (no result: BaF3 tox, Ba/F3 V617F tox, APP transl inh)
O=C(COC(=O)c1ccco1)NC1CCCC1	none (no result: BaF3 tox, Ba/F3 V617F tox, APP transl inh)
c1sc2[n+](c1C13CC4CC(CC(C4)C1)C3)CCS2	BaF3 tox 60.6, Ba/F3 V617F tox 62.6

Screening results: PubChem BioAssay, several laboratories
